The record followed here is PubChem BioAssay (NCATS).

Unmarked numbers belong to inactive results. Inconclusive results are not listed. Active and inactive are the calls of the source. Unless noted, the call rests on the fitted dose curve; in most records, active means well fitted curve in either direction with a large enough effect (not every such curve was filed as active); inconclusive means small, poorly fitted or top-dose-only effect, or another doubt; inactive means flat fitted curve, though single readings scatter. Where only a bound is given, the exact number is not on record here.

The target of assay [1] is Lysosomal acid glucosylceramidase (Homo sapiens) (UniProt P04062). In words: Glucocerebrosidase-p2 (AID 348; in the data active means potency below about 10 µM; further: potency means the concentration at half of the fitted maximal effect). Conditions: purified GBA, blue fluorogenic substrate, 40 min. The gist of the method: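 Compounds titrated from 0.6 nM upwards against 0.2 nM enzyme in pH 5.9 citric acid/KH2PO4, taurocholate, tween-20; blue fluorogenic substrate 80 uM, 40 min room temperature, stopped and read Ex 365/Em 440 for AC50.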

Assay [2] can be described thus: AP1 Signaling Pathway (AID 357). Further: on the % scale 0 is the no-effect control and ±100 the full control effect. The settings on record: ME-180 AP-1-bla reporter, EGF-induced, beta-lactamase ratio, 5 h; at 7.69 µM (top of the series) unless noted. The method, boiled down: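 AP-1-bla ME-180 cells with beta-lactamase reporter under AP-1 response element, stimulated with EC50 EGF; compounds titrated, 5 hours at 37 degrees Celsius. CCF4 read at 460/530 nm ratio; positive and negative modulators judged by AC50.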

The nature of assay [3]: NFAT Signaling Pathway (AID 444).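 Further: carbachol stimulus at about its EC50 of 1 µM final; on the % scale 0 is the no-effect control and ±100 the full control effect.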 Conditions: Jurkat NFAT-bla M1, carbachol, beta-lactamase ratio, 5 h; at 7.69 µM (top of the series) unless noted. The method, boiled down: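 Read-out: CCF4 FRET ratio (460 nm/530 nm) after 1 h RT dye loading, used for %activity and AC50 from titration series. Cells: Jurkat NFAT-β-lactamase/M1 line, treated with compound plus 1 uM carbachol for 5 h, 37 °C.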

Assay [4] is described as follows: Stat Signaling Pathway (AID 446).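 Further: ME-180 cervical cancer cells given 40 pM IL-6 alongside compound; SIE-controlled beta-lactamase reporter measured as 460/530 nm FRET emission ratio; on the % scale 0 is the no-effect control and ±100 the full control effect.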 The settings on record: ME-180 SIE beta-lactamase reporter, IL-6 stimulated, 5 h; at 7.69 µM (top of the series) unless noted. The method, boiled down: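 Reporter line: ME-180 cervical carcinoma, SIE-beta-lactamase. Treatment: compound with 40 pM IL-6, 5 hrs, 37 C, in low-serum OPTI-MEM with 10 mM HEPES pH 7.3. Detection: 460/530 nm fluorescence.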

Assay [5] deals with Glucocorticoid receptor (Homo sapiens) (UniProt P04150). In words: GR-EFC Redistribution (AID 451; calls by dose curve; further: potency means the concentration at half of the fitted maximal effect). The settings on record: CHO-K1 GR-EFC translocation, beta-gal luminescence, 2 h. The gist of the method:
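Translocation of GR-ED fusion to nuclear EA restores b-gal, read by luminescence after 1 h room-temperature detection. Engineered CHO-K1 biosensor cells, 1,000/well, exposed 2 h at 37 C to titrations up to 46 uM final.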

The target of assay [6] is Mitogen-activated protein kinase 10 (Mus musculus) (UniProt Q61831). In words: JNK3 AlphaScreen Assay (AID 530).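 Further: kinase came from lysate of stimulated human HepG2 cells; signal reports phosphorylation of biotinylated GST-cJun 1-79 at Ser73 with 10 µM ATP; on the % scale 0 is the no-effect control and ±100 the full control effect.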 The settings on record: JNK3 lysate, c-Jun phosphorylation; series mostly up to 57.1 µM. The gist of the method:
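Compound titrations were preincubated 15 minutes at room temperature with substrate, antibody and pre-activated JNK3-containing HepG2 lysate. Reactions were started with 10 uM ATP and stopped with EDTA-containing bead buffer for AlphaScreen detection.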
On the technique in general: In Alpha technology, singlet oxygen from a donor bead excites a nearby acceptor bead.

Assay [7] concerns the target 3',5'-cyclic-AMP phosphodiesterase 4B (Homo sapiens) (UniProt Q07343). Kind of assay: qHTS Assay for Inhibitors of PDE-IV (AID 607; active means well fitted activation curve with a large enough effect in the main read-out, with a control signal flat, not every such curve was filed as active; further: % of control where 0% means no effect). Conditions: HEK293 ACTOne CNG channel cells, membrane potential fluorescence; series mostly up to 22.9 µM. The gist of the method: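 Cell-based read-out of cAMP via a modified cyclic nucleotide-gated channel and membrane potential dye (535/590 nm) in HEK293 cells expressing PDE4 endogenously. Compounds tested up to 22.9 uM final; 100 uM RO 20-1724 reference.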
Background: Quantitative high-throughput screening tests each substance at several concentrations.

Assay [8] deals with Cytochrome P450 1A2 (Homo sapiens) (UniProt P05177). Kind of assay: p450-cyp1a2 (AID 410; calls by dose curve). The settings on record: recombinant CYP1A2, luciferin-ME demethylation, luminescence; series mostly up to 11.4 µM. The method, boiled down: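 20nM CYP1A2 with 100uM Luciferin-ME (at Km) in 100mM KPO4; compound preincubated 10 min, NADPH regeneration added, 60 min at room temperature. Luciferin quantified by luminescence after detection reagent; normalized to 57 uM furafylline.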

Assay [9] has as its target Cytochrome P450 3A4 (Homo sapiens) (UniProt P08684). Kind of assay: qHTS Assay for Activators of Cytochrome P450 3A4 (AID 885; active means well fitted curve in the direction sought with a large enough effect; an effect the other way counts as inactive or inconclusive; further: nearly all actives have a fitted effect of over 65% in size). Conditions: recombinant CYP3A4, Luciferin-PPXE luminescence, 60 min; series mostly up to 57.1 µM. The gist of the method:
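Signal was normalized against complete inhibition by 57 uM ketoconazole. The reaction used 20nM CYP3A4 with 25uM Luciferin-PPXE, 10-min compound preincubation and a 60-min NADPH-supported step at RT.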

The target of assay [10] is Cytochrome P450 2C19 (Homo sapiens) (UniProt P33261). Kind of assay: qHTS Assay for Inhibitors and Substrates of Cytochrome P450 2C19 (AID 899; active means well fitted curve in the direction sought with a large enough effect; an effect the other way counts as inactive or inconclusive; further: potency means the concentration at half of the fitted maximal effect; nearly all actives have a fitted effect of over 60% in size). Conditions: recombinant CYP2C19, luciferin-H EGE luminescence; series mostly up to 11.4 µM. The method, boiled down: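 Luminescence readout of luciferin formed from 10uM Luciferin-H EGE (KM level) by 5 nM CYP2C19 in 50mM KPO4. 60 min NADPH-driven reaction at 37C after 10 min compound preincubation; data scaled to 57uM ketoconazole inhibition.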

Assay [11] has as its target Glucocorticoid receptor (Homo sapiens) (UniProt P04150). In words: GR-GFP Redistribution (AID 450;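 active means compounds whose dose series gives a full or clear partial fitted curve of increased nuclear translocation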; further: potency means the concentration at half of the fitted maximal effect). Conditions: U2OS GR-GFP nuclear translocation, laser cytometry, 2 h.

Lysosomal acid glucosylceramidase (Homo sapiens), sequence (P04062 whole entry, looked up): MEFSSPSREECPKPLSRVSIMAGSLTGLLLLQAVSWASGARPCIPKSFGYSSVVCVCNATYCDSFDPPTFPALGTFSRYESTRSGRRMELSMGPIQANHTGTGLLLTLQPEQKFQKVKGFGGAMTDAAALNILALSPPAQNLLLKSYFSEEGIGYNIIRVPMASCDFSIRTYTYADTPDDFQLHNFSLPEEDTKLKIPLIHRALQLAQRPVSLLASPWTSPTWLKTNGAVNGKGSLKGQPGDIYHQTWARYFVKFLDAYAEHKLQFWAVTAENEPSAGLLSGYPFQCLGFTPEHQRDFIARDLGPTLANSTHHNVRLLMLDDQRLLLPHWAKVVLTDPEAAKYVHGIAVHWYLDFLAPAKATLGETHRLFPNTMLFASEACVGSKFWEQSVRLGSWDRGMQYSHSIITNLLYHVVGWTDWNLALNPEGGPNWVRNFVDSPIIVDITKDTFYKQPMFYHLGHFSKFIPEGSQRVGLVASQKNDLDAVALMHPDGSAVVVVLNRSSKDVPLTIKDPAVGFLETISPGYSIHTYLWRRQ
Glucocorticoid receptor (Homo sapiens), sequence (P04150 whole entry, looked up, the tested form may be a part): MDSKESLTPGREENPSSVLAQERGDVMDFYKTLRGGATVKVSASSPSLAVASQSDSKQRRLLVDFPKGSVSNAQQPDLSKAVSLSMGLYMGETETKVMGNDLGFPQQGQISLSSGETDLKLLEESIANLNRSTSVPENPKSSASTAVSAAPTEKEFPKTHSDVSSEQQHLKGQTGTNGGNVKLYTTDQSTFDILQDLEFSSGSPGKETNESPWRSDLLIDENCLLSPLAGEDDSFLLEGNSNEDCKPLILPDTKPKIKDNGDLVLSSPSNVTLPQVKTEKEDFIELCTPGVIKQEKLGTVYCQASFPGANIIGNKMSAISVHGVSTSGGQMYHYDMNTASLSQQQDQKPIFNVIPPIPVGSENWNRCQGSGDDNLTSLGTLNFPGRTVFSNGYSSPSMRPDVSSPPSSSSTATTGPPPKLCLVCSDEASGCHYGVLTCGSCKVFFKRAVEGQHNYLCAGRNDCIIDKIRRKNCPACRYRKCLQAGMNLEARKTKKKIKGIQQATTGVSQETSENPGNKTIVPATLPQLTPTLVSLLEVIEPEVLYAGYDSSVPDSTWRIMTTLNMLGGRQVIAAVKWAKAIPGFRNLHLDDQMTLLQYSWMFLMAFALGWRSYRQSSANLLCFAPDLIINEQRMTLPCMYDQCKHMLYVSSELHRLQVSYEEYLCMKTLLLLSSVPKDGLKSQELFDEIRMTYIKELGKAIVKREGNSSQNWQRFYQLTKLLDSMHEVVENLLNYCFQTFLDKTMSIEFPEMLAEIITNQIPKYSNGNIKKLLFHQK
3',5'-cyclic-AMP phosphodiesterase 4B (Homo sapiens), sequence (Q07343 whole entry, looked up): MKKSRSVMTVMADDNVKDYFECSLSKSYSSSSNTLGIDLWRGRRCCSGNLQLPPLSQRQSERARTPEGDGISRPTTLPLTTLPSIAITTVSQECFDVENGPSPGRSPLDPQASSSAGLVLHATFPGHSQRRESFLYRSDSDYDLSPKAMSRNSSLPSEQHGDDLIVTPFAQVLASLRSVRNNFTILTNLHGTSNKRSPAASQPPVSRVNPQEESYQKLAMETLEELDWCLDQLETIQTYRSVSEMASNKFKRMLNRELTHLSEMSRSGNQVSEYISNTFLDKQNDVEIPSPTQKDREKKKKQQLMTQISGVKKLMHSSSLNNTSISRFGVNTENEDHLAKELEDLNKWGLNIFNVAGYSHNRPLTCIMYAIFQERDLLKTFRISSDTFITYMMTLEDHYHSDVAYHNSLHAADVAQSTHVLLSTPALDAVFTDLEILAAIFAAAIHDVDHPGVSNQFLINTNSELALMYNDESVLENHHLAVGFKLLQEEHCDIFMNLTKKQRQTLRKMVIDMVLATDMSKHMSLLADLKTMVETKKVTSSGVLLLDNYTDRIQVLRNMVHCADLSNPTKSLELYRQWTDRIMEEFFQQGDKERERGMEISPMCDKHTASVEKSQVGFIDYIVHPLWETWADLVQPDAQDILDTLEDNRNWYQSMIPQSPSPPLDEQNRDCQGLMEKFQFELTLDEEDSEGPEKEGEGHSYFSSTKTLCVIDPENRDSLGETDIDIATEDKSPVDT
Cytochrome P450 1A2 (Homo sapiens), sequence (P05177 whole entry, looked up): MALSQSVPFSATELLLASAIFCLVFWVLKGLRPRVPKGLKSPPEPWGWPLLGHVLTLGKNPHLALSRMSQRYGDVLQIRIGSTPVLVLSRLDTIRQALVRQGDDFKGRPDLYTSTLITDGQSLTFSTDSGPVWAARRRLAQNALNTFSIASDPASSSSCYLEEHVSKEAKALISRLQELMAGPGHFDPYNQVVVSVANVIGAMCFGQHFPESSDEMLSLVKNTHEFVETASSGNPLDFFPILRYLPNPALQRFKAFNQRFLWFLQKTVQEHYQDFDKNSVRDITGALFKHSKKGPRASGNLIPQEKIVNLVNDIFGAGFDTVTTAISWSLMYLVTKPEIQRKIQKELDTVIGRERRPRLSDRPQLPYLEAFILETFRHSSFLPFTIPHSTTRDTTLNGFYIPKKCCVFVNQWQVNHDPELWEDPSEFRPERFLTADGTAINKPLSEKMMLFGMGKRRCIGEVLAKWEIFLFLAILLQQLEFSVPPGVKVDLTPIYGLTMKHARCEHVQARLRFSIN
Cytochrome P450 2C19 (Homo sapiens), sequence (P33261 whole entry, looked up): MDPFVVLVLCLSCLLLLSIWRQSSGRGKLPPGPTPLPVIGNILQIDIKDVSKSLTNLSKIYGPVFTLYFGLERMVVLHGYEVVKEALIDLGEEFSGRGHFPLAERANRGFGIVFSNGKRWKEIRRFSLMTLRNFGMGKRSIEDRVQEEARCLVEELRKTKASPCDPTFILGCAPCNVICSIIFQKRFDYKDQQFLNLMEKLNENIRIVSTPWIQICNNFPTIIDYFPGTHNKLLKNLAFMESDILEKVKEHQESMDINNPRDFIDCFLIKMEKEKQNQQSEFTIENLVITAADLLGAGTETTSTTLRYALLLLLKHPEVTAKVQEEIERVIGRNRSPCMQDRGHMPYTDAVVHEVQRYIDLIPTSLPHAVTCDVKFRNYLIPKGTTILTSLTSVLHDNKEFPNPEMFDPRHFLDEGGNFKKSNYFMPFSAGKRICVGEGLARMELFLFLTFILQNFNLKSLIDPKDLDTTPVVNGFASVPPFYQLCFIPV
Cytochrome P450 3A4 (Homo sapiens), sequence (P08684 whole entry, looked up): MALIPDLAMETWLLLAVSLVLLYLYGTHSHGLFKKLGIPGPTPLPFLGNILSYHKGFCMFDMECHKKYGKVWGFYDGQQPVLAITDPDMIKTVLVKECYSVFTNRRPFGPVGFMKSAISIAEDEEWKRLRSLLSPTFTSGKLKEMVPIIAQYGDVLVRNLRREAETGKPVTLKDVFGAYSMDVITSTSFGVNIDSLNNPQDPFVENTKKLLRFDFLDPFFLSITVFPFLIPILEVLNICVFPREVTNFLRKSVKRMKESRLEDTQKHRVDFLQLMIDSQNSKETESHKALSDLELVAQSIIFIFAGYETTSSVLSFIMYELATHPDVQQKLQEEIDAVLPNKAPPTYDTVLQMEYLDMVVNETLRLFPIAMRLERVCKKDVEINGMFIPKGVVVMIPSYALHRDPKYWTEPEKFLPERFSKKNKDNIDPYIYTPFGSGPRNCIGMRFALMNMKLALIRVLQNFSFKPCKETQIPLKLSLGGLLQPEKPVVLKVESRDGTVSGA

Turning to `O=P(O)(OP(=O)(O)c1ccccc1)c1ccccc1` (tested in a mixture with another compound), the results for the Potency in assay [1] and in assay [5] were over 11.4 µM and over 9.22 µM, respectively. In addition, the activity change, negative = inhibition in assay [2] was -8.54%; in assay [3], -3.07%; in [6] it was 3.03% [at 11.4 µM]. Besides, in assay [4], the activity, negative = inhibition is 2.23%. Besides, the compound was called inactive in [7].

For `C=C[C@@H]1CN2CC[C@H]1C[C@H]2[C@H](O)c1ccnc2ccccc12`, the Potency is over 11.4 µM in [1] and over 9.22 µM in [5]. In assay [8], the Potency entry is “inactive”. Moreover, the activity change, negative = inhibition in assay [3] was 0.393%; in assay [6], 5.22% [at 11.4 µM]. Also, the activity, negative = inhibition in assay [4] is 3.16%. Further, in assay [7], the compound was called inactive.

For the compound `CC(=O)O[C@H]1CC[C@H]2[C@@H]3CCC4=C[C@@H](C5SCCS5)[C@H](OC(C)=O)C[C@]4(C)[C@H]3CC[C@@]12C`, the Potency in [1] was over 11.4 µM; in assay [5] it was over 9.22 µM. Further, the activity change, negative = inhibition in assay [2] is -2.54%; in assay [6] it was 5.72% [at 11.4 µM]. Further, the activity, negative = inhibition in assay [4] is 0.282%. Also, the outcome in [7] was inactive.

As to `O=C(O)CN1CCN(CC(=O)O)CC(=O)[O][Hg][O]C(=O)C1`, the Potency in [1] was 0.199 µM (active); in [10], 0.794 µM (active). Also, the activity change, negative = inhibition in [2] is 18.9%; in assay [6], -1.36% [at 11.4 µM]. The activity, negative = inhibition in assay [4] is 1.17%. Also, the outcome in assay [7] was inactive. Also, the activity change, positive = activation in assay [9] was -78.1% [at 11.4 µM].

As to `CC(C)CC(=O)C[C@H](O)C(Cl)(Cl)Cl`, the values for the activity change, negative = inhibition in assay [2], in assay [3] and in assay [6] were 3.65%, -9% and 5.57% [at 11.4 µM], respectively. Moreover, the Potency entry in assay [8] was “inactive”. For the same compound, the activity, negative = inhibition in [4] is -1.91%. The Potency in assay [11] is over 46 µM; in assay [5], over 9.22 µM. Also, the outcome in [7] was inactive.
